Assay outcomes (PubChem)
Compounds with a hit are over-represented: about 0.86% of the library has one in this group of screens.
TAR Tat displ: HIV-1 TAR-Tat binding disruption | HIV-1 TAR RNA, Tat peptide displacement FRET; stronger effect = higher value | z-score (no concentration beside the values) | actives 0.6% (n = 100,000) | AID 1259389; active means z-score of 3 or more in at least 2 runs
CDC25B CDK2 inh: human CDC25B-CDK2/CyclinA binding inhibition; HTRF CDC25B-CDK2/CyclinA binding, anti-His/anti-Flag; stronger effect = higher value; P30305+P24941; z-score (test concentration not listed); actives 0.72% (n = 94,000); AID 1259370; in the data active means z-score above about 3.2
* = called active by the depositor; x = no result given.

SMILES	TAR Tat displ	CDC25B CDK2 inh
Cc1[nH]nc(-n2cnnc2)c1NC(=O)c1ccc(C(C)(C)C)cc1	1.69	-0.62
CC(=O)N1c2ccc(S(=O)(=O)N3CCC(C(=O)Nc4nc(C)cs4)CC3)cc2CC1C (stereo unspecified)	0.74	x
COc1ccc(C(=O)Cn2c3ccccc3n3nc(-c4ccco4)nc23)cc1	7.1*	-5.39
Cc1ccc(-n2nc3ccc(N)cc3n2)cc1Cl	0.29	-1.53
O=C(CSc1nc(-c2cccs2)nc2cc(=O)[nH]n12)Nc1ccccc1	0.68	x
O=C(/C=C/C(=O)Nc1ccccc1C(F)(F)F)Nc1ccccc1C(F)(F)F	x	-0.6
CCc1cc2c3c([nH]c2cc1S(=O)(=O)Nc1ccc(Cl)cc1F)CCCC3=O	4.33*	x
COc1ccc(C2CC(=O)C3=C(C2)Nc2ncnn2C3c2ccc(O)c(OC)c2)cc1 (stereo unspecified)	-0.76	-1.74
COc1ccc2c(c1)CCc1c-2n[nH]c1C(=O)Nc1ccc2c(c1)C(=O)N(C)C1=NCCN12	1.34	x
Cc1ccccc1Nc1nc(NCc2ccco2)c2ccccc2n1	-0.17	5.99*
Cn1c(C(=O)NCc2ccco2)cc2oc3ccccc3c21	x	-4.61
COc1ccc2c(c1)SC1=NC(=O)C(Cc3ccccc3)C(=O)N12 (stereo unspecified)	2.04	0.37
O=C(O)CCSc1ncnc2c1sc1cccc(F)c12	5.38*	-0.58
CCCc1cc(=O)[nH]c(SCc2ccc(Br)cc2)n1	2.04	-1.85
Cc1c(C(=O)O)c(O)cc2c1C(=O)c1c(O)c([C@H]3O[C@H](CO)[C@@H](O)[C@H](O)[C@H]3O)c(O)c(O)c1C2=O	8.54*	x
CC(=O)Oc1ccc2ccccc2c1-c1c(OC(C)=O)ccc2ccccc12	-0.52	-2.04
Cc1ccc(CNC(=O)NCc2c(-n3cccc3)sc3c2CCCC3)cc1	13*	-1.19
CCCCCC(=O)Nc1noc2ccccc12	1.21	-1.17
Cc1[nH]c2ccc(-c3nnc(SC(C)C(=O)Nc4ccc5c(c4)OCCO5)o3)cc2c1C (stereo unspecified)	-2.13	0.43
COC(=O)c1cc2oc3ccccc3c2n1CC(=O)NCc1ccco1	8*	4.12
Cc1cc(-c2ccc(S(=O)(=O)Nc3ccccc3F)s2)n[nH]1	1.04	x
Cc1ccc(C2/C(=C(\O)c3ccc(F)cc3)C(=O)C(=O)N2c2nnc(C)s2)cc1 (stereo unspecified)	x	0.19
Cc1ccc(NC(=O)c2nccnc2C(=O)O)cc1	x	-0.79
COc1ccc(OC)c(NS(=O)(=O)c2ccc3c(c2)CC(C)N3C(=O)C2CC2)c1 (stereo unspecified)	0.63	x
O=c1c(N2CCOCC2)csc2ccc(F)cc12	0.68	x
SMILES	TAR Tat displ	CDC25B CDK2 inh
CCOC(=O)COc1cc2c(C(=O)OCC)c(C)n(CC)c2c2ccccc12	x	-0.24
CC1(C)CC(=O)c2c(oc3ccc(NS(=O)(=O)c4ccc(Br)cc4)cc23)C1	-0.3	-0.39
COc1ccc(Cl)cc1NC(=O)NCCc1csc2c1CCCC2	-0.07	x
Cc1c(NC(=O)c2sc3ccccc3c2Cl)cccc1-c1nc2ncccc2o1	x	-0.81
COc1ccc(-c2nnc(SCc3nc(N)nc(Nc4ccccc4)n3)o2)cc1	x	0.54
Cc1c(C(=O)Cn2ccnc2)sc2ccc(Cl)cc12	x	13.6*
Nc1ccc(-c2nc3ccc(-c4nc5ccc(N)cc5[nH]4)cc3[nH]2)cc1	x	9.87
CCn1c2ccccc2c2cc(CN3CCN(Cc4cccc(OC)c4)CC3)ccc21	x	6.68*
CCCCCC(=O)Nc1nc2nc(C)c(C)c(=O)n2[nH]1	0.89	-1.41
Cc1cc(C)cc(NC(=O)CSc2nc(-c3ccc(Cl)cc3)nc3cc(=O)[nH]n23)c1	22.9*	x
Cc1ccc(CSc2nc(=O)c3c(n2C)NC(=O)CC3c2ccc(O)c(O)c2)cc1 (stereo unspecified)	25.8*	-0.12
CCOC(=O)c1c(N)sc(C)c1C	0.93	-0.25
Cc1ccccc1CSc1nc2c(c(=O)[nH]1)C(c1ccc(O)c(O)c1)CC(=O)N2 (stereo unspecified)	25.2*	2.85
Cc1nc(-c2ccccc2)c(-c2ccccc2)s1	1.7	-0.54
O=C(CN1N=NC2C(=O)N(c3ccc(F)cc3)C(=O)C21)Nc1ccccc1F (stereo unspecified)	1.92	x
CC(C)C(=O)Nc1ccc2c(c1)nc1n2CCN(C(C)C)C1	-4.7	-1.58
CCc1ccc(S(=O)(=O)Nc2cc(Br)c(O)c3ccccc23)cc1	x	17.9*
Cc1nnc(NC(=O)C(=O)c2cc(C)n(-c3ccc(Cl)cc3)c2C)s1	1.19	0.27
CC(C)c1ccc(C2CC(=O)N3CN(Cc4ccccc4)CSC3=C2C#N)cc1 (stereo unspecified)	0.39	5.02*
O=C(O)CCc1n[nH]c(=O)[nH]c1=O	x	0.33
O=c1c(O)cccc2cc(O)c(O)c(O)c12	30.4*	x
COc1cc2ncc(S(=O)(=O)c3ccccc3)c(N3CCC(C)CC3)c2cc1OC	1.04	1.55
COc1ccc(S(=O)(=O)NCCc2cc3c(OC)ccc(OC)c3[nH]c2=O)cc1	x	-1.56
O=C1CCCc2cc(S(=O)(=O)N3CCN(c4ccc(Cl)cc4)CC3)ccc2N1	1.87	x
Cc1ccc(C)c(S(=O)(=O)Nc2ncn(Cc3ccc(Cl)cc3)n2)c1	-0.17	-0.85
SMILES	TAR Tat displ	CDC25B CDK2 inh
Cn1c(=O)sc2cc(NC(=O)Cn3c(=O)oc4ccccc43)ccc21	1.7	7.49*
Fc1cc(Br)ccc1CSc1nc2ncccc2o1	-0.95	x
O=C(CSc1ncnc2c1sc1cccc(F)c12)N1CCCCC1	-0.7	x
O=C(Nc1ccc(F)cc1)c1ccc(Cn2nc(N3CCN(c4ccc(F)cc4)CC3)ccc2=O)o1	0.64	x
CC1CCCC(NC(=O)CN(C)S(=O)(=O)c2ccc3c(c2)CC(C)N3C(=O)C2CC2)C1C (stereo unspecified)	1.64	x
C1=C(c2ccc3c(c2)c2c4n3CCNC4CCC2)CCC1 (stereo unspecified)	x	13.8*
COc1ccc2c(c1)NC(c1cccnc1)=NC(c1ccccc1)=N2	0.9	-0.95
CCOC(=O)c1ccc(N2CCCCC2)c(N)c1	x	-0.16
O=c1c(O)c(-c2cc(O)c(O)c(O)c2)oc2cc(O)ccc12	18.5*	x
CCN1CCN(c2nnc(-n3cccc3CNc3cc(C)cc(C)c3)s2)CC1	0.54	x
CCOC(=O)c1c(N)n(-c2ccc(C)c(C)c2)c2nc3ccccc3nc12	1.61	-2.16
Cc1ccc(S(=O)(=O)Nc2c3ccccc3c(O)c3c4c(oc23)CC(C)(C)CC4=O)cc1	x	17.9*
CCCNC(=S)Nc1ccc(Cl)cc1	x	-0.64
Fc1ccc(NC(=S)Nc2ccc3cn[nH]c3c2)cc1	x	20.1*
CCCCNC(=O)c1cc2c(=O)n3ccccc3nc2n1C	4.98*	x
CCCCN1COc2c(cc(Cl)c3cccnc23)C1	2.12	17.3*
CCOc1cc(C2CC(=O)Nc3nc(SC)[nH]c(=O)c32)ccc1O (stereo unspecified)	1.84	-2.48
C=CCN(C(=O)CSc1nncn2c1cc1occc12)c1ccccc1	1.36	x
COC(=O)c1c(N)n(-c2ccc(OC)c(OC)c2)c2nc3ccccc3nc12	1.17	10.2*
